Among the data in PubChem BioAssay AID588333 (National Center for Advancing Translational Sciences (NCATS), 2011) are Potency and outcome values, retold here.

Structures are written as SMILES. The source made the active and inactive calls.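 Rule for the calls: active = compounds that kill cultured T. brucei parasites with a half-maximal potency under 200 micromolar; inactive = compounds with no measurable potency.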

The assay is described as follows: Confirmatory Assay to Find Inhibitors of T. brucei phosphofructokinase: T. brucei in vitro Parasite Assay. The conditions noted are these: T. brucei brucei culture viability, Alamar Blue, 72 h. From the text:
Various species of the protozoan family Trypanosomatidae are responsible for a range of serious human diseases in tropical and subtropical areas of the world. […] Many of the disorders caused by trypanosomatids are fatal if left untreated, but most currently used drugs are inefficient and toxic. […] Oxidative metabolism involving the mitochondrial tricarboxylic acid cycle and oxidative phosphorylation are repressed in these parasites, and recent RNA interference (RNAi) experiments have shown that even partial depletion of certain individual glycolytic enzymes can lead to the death of cultured parasites. One such glycolytic enzyme, phosphofructokinase (PFK), catalyzes the formation of fructose-1,6-bisphosphate (F1,6BP) and ADP from fructose-6-phosphate (F6P) and ATP, and in many metabolic circumstances makes an important contribution to the control of flux through the glycolytic pathway. As a specific glycolytic target, PFK is particularly attractive as it catalyzes the first irreversible step in glycolysis, and structural and kinetic studies have shown very substantial and essential differences from corresponding host enzymes, allowing for the discovery of parasite-selective inhibitors. Selected active compounds were additionally tested in a well-validated in vitro parasite assay to determine the relative potencies of lead compounds against live T. brucei cultures. H Chemical Genomics Center [NCGC] NIH Molecular Libraries Probe Centers Network [MLPCN] MLPCN Grant: MH092153-01 Assay Submitter (PI): Malcom Walkinshaw, University of Edinburgh
Dilutions of T. brucei brucei were incubated in modified Iscove's cell culture medium (supplemented with 10% FBS, 0.05 mM bathocuproine sulfonate, 1.5 mM L-cysteine, 1 mM hypoxanthine, 0.2 mM 2-mercaptoethanol, 1 mM sodium pyruvate and 0.16 mM thymidine) with titrations of compound for 72 hours. The cell density is adapted so that after 72 hours of incubation, the cells are at the end of the logarithmic growth phase (~5x104 tryps/mL). General morphology and motility were recorded after incubation, and Alamar Blue dye was added as a fluorescent marker of viability (ex530/em590) and read on a fluorescent plate reader following 4 hrs of incubation at 37 degrees C. The results of this assay were used to prioritize medicinal chemistry efforts in conjunction with the human cell toxicity assay to give a measure of relative parasite/host toxicity ratio.
Background: Resazurin is reduced to fluorescent resorufin, in cell work by metabolically active cells.
Consider `Cc1cc(NS(=O)(=O)c2ccc(NC(=O)Cc3ccc(Cl)c(Cl)c3)cc2)on1`, for which the Potency was 157 µM (active).

Take `Cc1cc(NS(=O)(=O)c2ccc(NC(=O)Cc3ccc(Cl)c(Cl)c3)cc2)no1`: the Potency is 26.8 µM (active).

For `O=C(Cc1ccc(Cl)c(Cl)c1)Nc1ccc(S(=O)(=O)Nc2ccon2)cc1`, the Potency was 16.3 µM (active).

In the case of `Cc1cc(NS(=O)(=O)c2ccc(NC(=O)Cc3ccc(Cl)c(F)c3)cc2)no1`, the Potency is 38.9 µM (active).

Turning to `O=C(Cc1ccc(Cl)c(Cl)c1)Nc1ccc(S(=O)(=O)Nc2cccc(C(=O)O)c2)cc1`, the Potency was 105 µM (active).

As to `COc1ccc(CC(=O)Nc2ccc(S(=O)(=O)Nc3cc(C)on3)cc2)cc1OC`, the compound was called inactive.

In the case of `O=C(Cc1ccc(Cl)c(Cl)c1)Nc1ccc(S(=O)(=O)Nc2ccc(C(=O)O)cc2)cc1`, the compound was classed as inactive.
